Screens: PubChem BioAssay, Sanford-Burnham Center for Chemical Genomics
TROY signal inh: blocks TROY-dependent signaling in reporter cells | Q293 LMP1-TROYcd NF-kB luciferase reporter, 4 h | inhibition, % at 10 µM | actives 0.98% (n = 360,000) | AID 1347056;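 active = compounds whose plate-normalised and pattern-corrected inhibition of the luciferase reporter signal at the single screening dose is 50% or more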
Peg3 promoter: inhibitors of Peg3 promoter; HeLa PEG-Prom luciferase reporter, luminescence, overnight; actives 1.7% (n = 360,000); AID 588405; inhibition, % at 20 µM;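 active = inhibition of at least 50% at 20 µM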
KKLEB tox: counter-screen for CF NF-kB inhibitors: cytotoxicity. KKLEB CF airway cells viability, ATPlite luminescence, overnight; active compounds read low; cells stimulated with P. aeruginosa culture filtrate. activity change (cytotoxicity), % at 5 µM. actives 0.36% (n = 360,000). AID 602141;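 active = corrected activity change at or below -50% at 5 µM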
HIF-2a inh: HIF-2a inhibition. 786-0 RCC cells HIF-2a reporter, luciferase luminescence, overnight. inhibition, % at 18.8 µM. actives 0.72% (n = 360,000). AID 624352;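 active = inhibition of the luminescence signal of 40% or more relative to plate controls, in a single-dose primary screen at 18.75 µM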
CF NFkB block: cystic fibrosis NF-kB activation inhibition. KKLEB NF-kB-GFP reporter, PAF-induced, GFP fluorescence overnight. inhibition, % at 5 µM. actives 0.86% (n = 360,000);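 active = at least 50% inhibition at 5 µM, scaled per plate between neutral and stimulator controls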;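 note: PAF is a Pseudomonas aeruginosa culture filtrate used as stimulus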
TWEAK Fn14 block: blocks TWEAK-Fn14 interaction in a reporter cell assay; actives 2% (n = 360,000); inhibition, % at 10 µM; TWEAK-stimulated Fn14 reporter cells, luciferase luminescence, 8 h; in the data active = inhibition above about 50%
Large screens that a line does not name were inactive. Sampled rows, rich in hits. Any-hit rate of the full collection: about 3.9%.

Cc1cc(C)c(C)c(S(=O)(=O)N2CCN(CC(=O)c3c(N)n(Cc4ccccc4)c(=O)n(C)c3=O)CC2)c1C	none
O=C(NNC(=O)c1ccc2ccccc2c1O)c1cccs1	none
COc1cccc(/C=C(\C#N)c2nc3ccc(C)cc3[nH]2)c1OCC(=O)O	none
S=C(Nc1ccc(Br)cc1)Nc1ccc2c(c1)OCCO2	none
COc1cnn(-c2cccc(C)c2)c(=O)c1Cl	none
Cc1cc(C)c2nc(NNC(=O)c3ccc(S(=O)(=O)N4CCc5ccccc5C4)cc3)sc2c1	Peg3 promoter 75
CN(Cc1ccccc1)C(=O)c1cccc(NC(=O)Cc2ccc(NC(=O)C3CCN(C(=O)CCc4ccccc4)CC3)cc2)c1	TROY signal inh 57, TWEAK Fn14 block 85
O=C(CC1(O)C(=O)N(CCc2ccccc2)c2ccccc21)c1ccco1 (centres undefined)	TWEAK Fn14 block 86 (no result: TROY signal inh)
Nc1ccccc1NC(=O)c1ccccc1	none
CCOC(=O)c1c(-n2cnnn2)sc2c1CCCC2	none
Cn1cnc([N+](=O)[O-])c1Sc1nc(N)nc2c1ncn2C1CC(O)C(CO)O1 (centres undefined)	Peg3 promoter 50.1
CCCCN(C=O)c1c(CC)nc2c(OCCn3cccc3)cccn12	none
O=C(OCC(=O)N1CCc2ccccc2C1)c1ccc(Cl)c([N+](=O)[O-])c1	Peg3 promoter 98.8
O=C(NCCN1CCOCC1)c1ccc(Cl)c(Cl)c1	none
O=[N+]([O-])c1ccc(-c2ccc(C=Nc3cccc4ccccc34)o2)cc1	TROY signal inh 63, TWEAK Fn14 block 62
CC(=O)Nc1ccc(CN2C(=O)C(Cc3ccccc3)ON=C2c2cccc(F)c2)cc1 (centres undefined)	TROY signal inh 83
Nc1ccc(-c2cnc(N)c(C(=O)c3cccnc3)n2)cn1	CF NFkB block 80.9, TWEAK Fn14 block 79.2
S=C(Nc1ccccc1)N1CCN(C2CCCCC2)CC1	TROY signal inh 60
CCOc1ccc(NC(=O)CSc2nc3ccsc3c(=O)n2CCCCC(=O)O)cc1	none
C/C(=N\NC(=O)c1ccccc1O)c1cccs1	TWEAK Fn14 block 73.3
Cc1nn(Cc2ccccc2)c(Cl)c1/C=N/NC(=O)c1cccnc1	none
CCOc1ccccc1NC(=O)C1CCN(C(=O)Cc2ccccc2)CC1	none
CCN1/C(=C/c2ccc3cc(C)ccc3[n+]2CC)Sc2cc(C)ccc21	Peg3 promoter 97.3, HIF-2a inh 63.3
O=C(CNC(=S)N(Cc1ccccc1F)C1CCCCC1)NCCCN1CCOCC1	TWEAK Fn14 block 85
O=C(Cc1ccccn1)c1ccc(F)cc1	none
Cc1ccc(C)c(S(=O)(=O)Nc2ccc(O)c3ccccc23)c1	KKLEB tox -53, CF NFkB block 86, TWEAK Fn14 block 85
Cc1ccc2nc(/C(C#N)=C/c3ccc(-c4cccc([N+](=O)[O-])c4)o3)[nH]c2c1	Peg3 promoter 114.5
Cc1ccc(CSC(Nc2ccc(F)cc2)=C(C#N)C#N)cc1	TWEAK Fn14 block 53
Cc1ccc(NC(=O)COC(=O)Cn2cnc3ccccc32)cc1S(=O)(=O)N(C)C	none
Cc1nc(N)c(C#N)c(-c2ccccc2)c1C	none
O=C(CNC(=O)C1CCCCC1)Nc1ccc(Cl)cc1	none
Cc1ccc(NC(=O)/C=C/c2ccc([N+](=O)[O-])s2)cc1	TWEAK Fn14 block 50
Cc1ccc(NC(=O)c2ccc(NCCCN3CCOCC3)c([N+](=O)[O-])c2)cc1Cl	none
CCc1cccc(NC(=O)Cn2cc(C=O)c3ccccc32)c1	TWEAK Fn14 block 71.5
Oc1ccccc1N1CCN(C(=S)Nc2ccc(SC(F)F)cc2)CC1	none
O=C(CSc1ccc(Cl)cc1)Nc1cccc(-c2nc3ncccc3o2)c1	TROY signal inh 67.5, TWEAK Fn14 block 70.6
CCCCCCCn1ccc(=N)cc1	none
Oc1ccc(NC(=S)N=Nc2c(O)[nH]c3ccc(Br)cc23)cc1	none
O=C(c1cccc(NS(=O)(=O)c2cccc(F)c2)c1)N1CCN(c2ccccc2)CC1	none
CCOc1ccccc1/C=N/n1c(C2CCCCC2)n[nH]c1=S	none
COc1ccccc1CNC(=O)CN1CCN(Cc2ccc(Cl)cc2)C1=O	none
CC1C(c2ccccc2)N(C)C(c2ccccc2)C(C)C1(O)C#Cc1ccccc1 (centres undefined)	Peg3 promoter 61.6
O=C1C=CC2(C=C1)O[C@H](Cc1ccccc1)[C@@H](Cc1ccccc1)O2	TROY signal inh 87, Peg3 promoter 108, KKLEB tox -98, HIF-2a inh 92, CF NFkB block 96, TWEAK Fn14 block 107
CCCCCCCCCn1ccc(=N)cc1	TROY signal inh 54
CC1CCC/C(=C(\C#N)c2nc(-c3cc4ccccc4oc3=O)cs2)C1 (centres undefined)	TROY signal inh 66, TWEAK Fn14 block 64
CC(C)(C)C(=O)Nc1nnc(CSCc2ccccc2F)s1	TWEAK Fn14 block 73.4
COC(=O)c1cc(S(=O)(=O)N2CCN(c3ccccc3F)CC2)c[nH]1	none
Cc1ccc(C(NC(=O)C2CCCCC2)c2c(O)ccc3ccccc23)cc1 (centres undefined)	Peg3 promoter 53.5
COc1ccc(S(=O)(=O)N2CCC(C(=O)Nc3nccs3)CC2)cc1	none
C=CCNc1nc(Nc2ccc(-c3nc4ccccc4o3)cc2)nc(N2CCOCC2)n1	TROY signal inh 58.2, TWEAK Fn14 block 53.5
Cc1cccc(C)c1-n1nnnc1C(c1cccc2ccccc12)N1CCN(C/C=C/c2ccccc2)CC1 (centres undefined)	none
CN(CC(=O)N1CCN(c2ccccn2)CC1)S(=O)(=O)c1ccc(Cl)cc1	none
CCCCNC(=O)C1(C)CCN1C(=O)c1cc(-c2cccs2)oc1C (centres undefined)	TWEAK Fn14 block 78.5
CC(=O)c1ccc(NC(=O)Nc2ccc(Cl)cc2)cc1	none
CCOC(=O)c1cc2c(N)c(C(=O)c3cc(C#N)c(SC)nc3C)sc2nc1C	KKLEB tox -64
CC(=O)Nc1cc(-c2cccc(NS(C)(=O)=O)c2)cn2c(-c3ccc(F)c(Cl)c3)cnc12	TWEAK Fn14 block 92
Cc1ccc(C2=NNC(c3cccc(F)c3)S2)cc1 (centres undefined)	TROY signal inh 54, TWEAK Fn14 block 65
CC(C)C(N)c1csc(NC(=O)Nc2ccc(OC(F)(F)F)cc2)n1 (centres undefined)	Peg3 promoter 97
COC(=O)C1=C(C)N(Cc2ccccc2)C(=NCCc2c[nH]c3ccccc23)N[C@H]1c1ccccc1	none
N=c1oc2cc(O)ccc2cc1C(=O)Nc1ccc(Cl)cc1	none
COc1cc(OC)c2c(-c3ccccc3)cc(=O)oc2c1C(CCN1CCCCC1)c1ccc(N(C)C)cc1 (centres undefined)	Peg3 promoter 65
